± gives the standard deviation.
Legend:
Conditions in all cases: modulator concentration 10 µM
[1] = tested on: RAW-Dual (murine macrophage reporter line); test: NF-kB reporter (SEAP) activity fold change vs agonist alone; higher = enhanced NF-kB activity
Procedure, shortened: (§1)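 RAW-Dual murine macrophage reporter cells were seeded at 50 000 per well in 384-well plates and pre-incubated 1 hour at 37 °C with compound pin-transferred to 10 μM final. After 1 hour, a PRR agonist was added and cells incubated overnight. Supernatant NF-κB (SEAP, QUANTI-Blue, 620 nm absorbance) and IRF (Lucia luciferase, QUANTI-Luc, luminescence) signals were divided by the mean agonist-only control on the same plate to give fold change. Two replicate plates were averaged, with errors by propagation.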

[2] = tested on: RAW-Dual (murine macrophage reporter line); test: IRF reporter (Lucia luciferase) activity fold change vs agonist alone; higher = enhanced IRF activity
Procedure, shortened: as §1

[3] = tested on: RAW-Dual (murine macrophage reporter line); test: viability score (confluency relative to resting cells, overnight) (fraction); higher = more viable, active = viable (0.7 or more)
Procedure, shortened: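 Overnight exposure to 10 μM final compound was carried out on RAW-Dual macrophages in 384-well plates. IncuCyte software generated two confluency masks over all wells imaged with IncuCyte. The viability score gives confluency in relation to resting cells. A compound met the cutoff if each mask exceeded 70% of resting cells.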

[4] = agonist: CpG ODN 1826 0.5 ug/mL

Structure (SMILES)	NF-kB reporter [1, 4]	NF-kB reporter ([1]; agonist: LPS 0.1 ug/mL)	NF-kB reporter ([1]; agonist: MPLA […])	IRF reporter ([2]; agonist: 3'3'-cGAMP 10 ug/mL)	IRF reporter ([2]; agonist: LPS 0.1 ug/mL)	IRF reporter ([2]; agonist: MPLA […])	viability score [3]
Cc1occc1C(=O)Nc1ccc([N+](=O)[O-])cc1Cl	0.88 ± 0.079	0.851 ± 0.066	0.898 ± 0.026	1.02 ± 0.088	0.931 ± 0.12	0.874 ± 0.2	0.995 (active)
O=S(=O)(C=Cc1ccccc1)NCc1ccccc1	0.933 ± 0.15	1.03 ± 0.083	0.953 ± 0.085	1.03 ± 0.028	1.28 ± 0.13	1.61 ± 0.37	0.97 (active)
S=C(NC12CC3CC(CC(C3)C1)C2)N1CCOCC1	1.14 ± 0.11	1.06 ± 0.074	1.07 ± 0.039	1.01 ± 0.13	1.07 ± 0.1	1.15 ± 0.12	1 (active)
CC(C)Oc1cccc(C(=O)NC(=S)N2CCN(c3ccc([N+](=O)[O-])cc3)CC2)c1	0.83 ± 0.064	0.943 ± 0.053	1.09 ± 0.1	0.829 ± 0.038	1.19 ± 0.089	1.34 ± 0.15	1.02 (active)
C=CC(C)(O)CCC=C(C)C (stereo not drawn)	0.988 ± 0.085	0.841 ± 0.062	0.999 ± 0.11	1.01 ± 0.038	1.22 ± 0.16	1.34 ± 0.28	1.03 (active)
CCN(CC)CCCC(C)Nc1c2ccc(Cl)cc2nc2ccc(OC)cc12 (stereo not drawn) [Prestw-318]	0.0785 ± 0.011	0.167 ± 0.04	0.447 ± 0.051	0.0346 ± 0.0049	1.19 ± 0.22	0.939 ± 0.22	0.825 (active)
COC1CCN(C2CN(C(=O)CCn3cnc4ccccc4c3=O)C2)CC1	1.05 ± 0.052	1.08 ± 0.092	0.882 ± 0.044	1.01 ± 0.052	1.27 ± 0.076	1.13 ± 0.24	0.994 (active)
O=C(NC(=S)Nc1cccc([N+](=O)[O-])c1)c1cccc(I)c1	0.944 ± 0.1	1.08 ± 0.072	0.985 ± 0.044	0.794 ± 0.1	1.09 ± 0.14	1.02 ± 0.17	1 (active)
CC=CCn1c(=O)c2c(nc3n2CC(C(C)(C)C)=NN3)n(C)c1=O	1.02 ± 0.092	1.09 ± 0.1	1.08 ± 0.11	1 ± 0.026	1.28 ± 0.2	0.943 ± 0.099	0.96 (active)

From the supplement of paper PMC10646978
